Reference: PubChem BioAssay AID1159580 (chemical genetic matrix, 2015)
Hit rate of the full screen: of about 5,500 compounds, about 2,000 (36%) were called active. Roughly 18% stayed inconclusive and do not appear here. Rule as the data show it: active = normalized growth mostly below about 0.91 (no sharp cut-off); inconclusive = no clear call, values can overlap the other calls; inactive = mostly above about 0.92. The list shows a part of the results.

Experiment: chemical genetic growth profiling, strain panel (AID 1159580);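 also: tested at 20 µM; growth read once vehicle control cultures reached saturation at 30 °C; 1 = growth at the plate median or of vehicle wells; lower values mean less growth of the strain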
Conditions: growth OD

Measured: normalized growth

O=C1NC(=O)C(=O)C(=O)N1
inactive: S. cerevisiae deletion strains, locus YJR075W, strain HOC1, stronger effect = lower value 1.04 | S. cerevisiae deletion strains, locus YKL009W, strain mrt4, stronger effect = lower value 0.992 | S. cerevisiae deletion strains, locus YKL068W, stronger effect = lower value 0.997 | S. cerevisiae deletion strains, locus YKL085W, strain MDH1 (second series), stronger effect = lower value 1 | S. cerevisiae deletion strains, locus YKL085W, strain MDH1, stronger effect = lower value 1 | S. cerevisiae deletion strains, locus YKL160W, strain elf1, stronger effect = lower value 0.989 | S. cerevisiae deletion strains, locus YKL190W, strain CNB1, stronger effect = lower value 1.01 | S. cerevisiae deletion strains, locus YKR001C, strain vps1, stronger effect = lower value 0.994 | S. cerevisiae deletion strains, locus YKR026C, strain gcn3, stronger effect = lower value 0.992 | S. cerevisiae deletion strains, locus YKR091W, strain srl3, stronger effect = lower value 0.989 | S. cerevisiae deletion strains, locus YLL001W, strain dnm1, stronger effect = lower value 0.994 | S. cerevisiae deletion strains, locus YLL026W, stronger effect = lower value 0.998 | S. cerevisiae deletion strains, locus YLL041C, strain sdh2, stronger effect = lower value 1 | S. cerevisiae deletion strains, locus YLR027C, strain aat2, stronger effect = lower value 1 | S. cerevisiae deletion strains, locus YLR039C, strain RIC1, stronger effect = lower value 1.04 | S. cerevisiae deletion strains, locus YLR058C, strain SHM2, stronger effect = lower value 1.02 | S. cerevisiae deletion strains, locus YLR102C, strain apc9, stronger effect = lower value 0.987 | S. cerevisiae deletion strains, locus YLR113W, strain HOG1, stronger effect = lower value 0.967 | S. cerevisiae deletion strains, locus YLR221C, strain rsa3, stronger effect = lower value 0.99 | S. cerevisiae deletion strains, locus YLR258W, strain gsy2, stronger effect = lower value 1.01 | S. cerevisiae deletion strains, locus YLR262C, strain YPT6 (second series), stronger effect = lower value 0.989 | S. cerevisiae deletion strains, locus YLR262C, strain YPT6, stronger effect = lower value 1.04 | S. cerevisiae deletion strains, locus YLR268W, strain sec22, stronger effect = lower value 0.968 | S. cerevisiae deletion strains, locus YLR320W, strain mms22, stronger effect = lower value 0.994 | S. cerevisiae deletion strains, locus YLR330W, strain CHS5, stronger effect = lower value 1.01 | S. cerevisiae deletion strains, locus YLR342W, strain FKS1 (second series), stronger effect = lower value 1.05 | S. cerevisiae deletion strains, locus YLR342W, strain FKS1, stronger effect = lower value 0.975 | S. cerevisiae deletion strains, locus YLR357W, strain rsc2, stronger effect = lower value 0.952 | S. cerevisiae deletion strains, locus YLR370C, strain arc18, stronger effect = lower value 0.982 | S. cerevisiae deletion strains, locus YLR371W, strain rom2, stronger effect = lower value 0.978 | S. cerevisiae deletion strains, locus YLR384C, strain iki3, stronger effect = lower value 0.99 | S. cerevisiae deletion strains, locus YLR418C, strain cdc73, stronger effect = lower value 0.991 | S. cerevisiae deletion strains, locus YML016C, strain PPZ1, stronger effect = lower value 1.01 | S. cerevisiae deletion strains, locus YML032C, strain rad52, stronger effect = lower value 0.976 | S. cerevisiae deletion strains, locus YML120C, strain ndi1, stronger effect = lower value 0.99 | S. cerevisiae deletion strains, locus YML124C, strain tub3, stronger effect = lower value 0.993 | S. cerevisiae deletion strains, locus YMR058W, strain fet3, stronger effect = lower value 0.999 | S. cerevisiae deletion strains, locus YMR078C, strain ctf18, stronger effect = lower value 0.98 | S. cerevisiae deletion strains, locus YMR125W, strain sto1, stronger effect = lower value 0.982 | S. cerevisiae deletion strains, locus YMR129W, stronger effect = lower value 0.982 | S. cerevisiae deletion strains, locus YMR205C, strain PFK2, stronger effect = lower value 1 | S. cerevisiae deletion strains, locus YMR223W, strain ubp8, stronger effect = lower value 1.01 | S. cerevisiae deletion strains, locus YMR231W, strain pep5, stronger effect = lower value 0.98 | S. cerevisiae deletion strains, locus YMR263W, strain SAP30, stronger effect = lower value 1.01 | S. cerevisiae deletion strains, locus YMR307W, strain GAS1, stronger effect = lower value 1.03 | S. cerevisiae deletion strains, locus YNL067W, strain RPL9B, stronger effect = lower value 1.01 | S. cerevisiae deletion strains, locus YNL071W, strain lat1, stronger effect = lower value 0.988 | S. cerevisiae deletion strains, locus YNL128W, strain TEP1, stronger effect = lower value 1.02 | S. cerevisiae deletion strains, locus YNL153C, strain GIM3, stronger effect = lower value 1.02 | S. cerevisiae deletion strains, locus YNL183C, strain NPR1, stronger effect = lower value 0.912 | S. cerevisiae deletion strains, locus YNL209W, strain ssb2, stronger effect = lower value 0.985 | S. cerevisiae deletion strains, locus YNL233W, strain BNI4, stronger effect = lower value 1.01 | S. cerevisiae deletion strains, locus YNL248C, strain rpa49, stronger effect = lower value 0.996 | S. cerevisiae deletion strains, locus YNL250W, strain rad50, stronger effect = lower value 0.995 | S. cerevisiae deletion strains, locus YNL271C, strain bni1, stronger effect = lower value 0.995 | S. cerevisiae deletion strains, locus YNL298W, strain CLA4, stronger effect = lower value 0.999 | S. cerevisiae deletion strains, locus YNL307C, strain MCK1, stronger effect = lower value 1.01 | S. cerevisiae deletion strains, locus YNL322C, strain KRE1 (second series), stronger effect = lower value 0.989 | S. cerevisiae deletion strains, locus YNL322C, strain KRE1, stronger effect = lower value 1.01 | S. cerevisiae deletion strains, locus YNR049C, strain mso1, stronger effect = lower value 0.988 | S. cerevisiae deletion strains, locus YNR052C, strain pop2, stronger effect = lower value 0.971 | S. cerevisiae deletion strains, locus YOL006C, strain TOP1, stronger effect = lower value 1.1 | S. cerevisiae deletion strains, locus YOL012C, strain htz1 0.951 | S. cerevisiae deletion strains, locus YOL147C, strain pex11, stronger effect = lower value 0.998 | S. cerevisiae deletion strains, locus YOR001W, strain rrp6, stronger effect = lower value 0.969 | S. cerevisiae deletion strains, locus YOR061W, strain CKA2, stronger effect = lower value 1.01 | S. cerevisiae deletion strains, locus YOR069W, strain VPS5, stronger effect = lower value 1.01 | S. cerevisiae deletion strains, locus YOR070C, strain gyp1, stronger effect = lower value 0.984 | S. cerevisiae deletion strains, locus YOR080W, strain dia2, stronger effect = lower value 0.99 | S. cerevisiae deletion strains, locus YOR083W, strain WHI5, stronger effect = lower value 0.996 | S. cerevisiae deletion strains, locus YOR106W, strain vam3, stronger effect = lower value 0.99 | S. cerevisiae deletion strains, locus YOR136W, strain idh2, stronger effect = lower value 0.996 | S. cerevisiae deletion strains, locus YOR144C, strain elg1, stronger effect = lower value 0.987 | S. cerevisiae deletion strains, locus YOR184W, strain ser1, stronger effect = lower value 0.997 | S. cerevisiae deletion strains, locus YOR231W, strain MKK1, stronger effect = lower value 0.964 | S. cerevisiae deletion strains, locus YOR265W, strain rbl2, stronger effect = lower value 1.01 | S. cerevisiae deletion strains, locus YOR270C, strain vph1, stronger effect = lower value 1.07 | S. cerevisiae deletion strains, locus YOR290C, strain snf2, stronger effect = lower value 0.983 | S. cerevisiae deletion strains, locus YOR316C, strain cot1, stronger effect = lower value 0.987 | S. cerevisiae deletion strains, locus YPL051W, strain arl3, stronger effect = lower value 1.01 | S. cerevisiae deletion strains, locus YPL055C, strain LGE1, stronger effect = lower value 1.04 | S. cerevisiae deletion strains, locus YPL078C, strain atp4, stronger effect = lower value 0.987 | S. cerevisiae deletion strains, locus YPL106C, strain sse1, stronger effect = lower value 0.99 | S. cerevisiae deletion strains, locus YPL240C, strain hsp82, stronger effect = lower value 0.995 | S. cerevisiae deletion strains, locus YPL241C, strain CIN2, stronger effect = lower value 1.01 | S. cerevisiae deletion strains, locus YPL256C, strain CLN2, stronger effect = lower value 0.955 | S. cerevisiae deletion strains, locus YPR119W, strain clb2, stronger effect = lower value 0.983 | S. cerevisiae deletion strains, locus YPR141C, strain kar3, stronger effect = lower value 0.994 | S. cerevisiae deletion strains, locus YPR163C, strain tif3, stronger effect = lower value 0.987 | S. cerevisiae deletion strains, locus YPR167C, strain met16, stronger effect = lower value 0.986 | S. cerevisiae deletion strains, strain wtn01, stronger effect = lower value 0.98 | S. cerevisiae strains, strain wild type, stronger effect = lower value 1.02
